The values that follow come from the supplement of paper PMC10981050.

One may read the cell viability as a read-out of living cells in per cent, often relative to untreated cells.

The assay relates to MARIMO. Description: cell viability relative to vehicle control; higher = less cytotoxic. The note with it: 10 µM; SRSF2 genotype: SRSF2 wt/wt. The procedure, abridged:
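Each screen used CRISPR-edited mutant and wild-type clones from four leukaemia lines. Compounds were acoustically dispensed at a single 10 µM dose, and CellTiter-Glo luminescence was read after 48 h with the supernatant first removed. Viability was analysed in Genedata Screener and given as percent of the on-plate vehicle control.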
In the case of `Cn1sc(=O)n(Cc2ccccc2)c1=O`, the cell viability was 0.14%.

On to `O=C(CCCCCN1C(=O)c2cccc3cccc(c23)C1=O)NO` [Scriptaid], for which the cell viability worked out at 4.11%.

As for `O=C(O)CNC(=O)c1ccccc1` [Hippuric acid], the cell viability stood at 112%.

In the case of `Cn1cc(-c2ccc3nnc(Sc4ccc5ncccc5c4)n3n2)cn1`, the cell viability was 101%.

`CS(=O)(=O)c1ccc(-c2cnc(NCc3ccco3)n3cnnc23)cc1`: the cell viability is 99.5%.

In the case of `Nc1ccc(Oc2ccc(-c3ccc(Oc4ccc(N)cc4)cc3)cc2)cc1` [4,4prime-Bis(4-aminophenoxy)biphenyl], the cell viability came out at 101%.

Turning to `CCCCCOC(=O)Nc1nc(=O)n([C@@H]2O[C@H](C)[C@@H](O)[C@H]2O)cc1F` [Capecitabine (Xeloda)], the cell viability came to 108%.

Take `C=CC(=O)Nc1cc(Nc2nccc(-n3cc(CN(C)C)c(-c4ccccc4)n3)n2)c(OC)cc1N1CCOCC1`: the cell viability stood at 80.2%.
